The values below come from PubChem BioAssay.

The structures appear in SMILES notation. Results filed as inconclusive are left out. Activity calls are given as the source filed them.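 How the source made its calls, unless noted: active means viability at or below 30% in both replicate assays; inconclusive means viability at or below 30% in just one of the two assays; inactive means the rest.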

What is called viability is a read-out of living cells in per cent, often relative to untreated cells. In general, inhibition refers to the change of the read-out against control, counted positive when it falls.

A short description of assay [1]: Her2 expression decrease, cell viability multiplex – SKBR3 breast tumor cells, AlphaScreen, ATP viability, primary screen (AID 461;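 active means Her2 level under about 52% in both replicate screens, with viability over 70% of control, limit read from the data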;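 on Her2 level: lower value means less Her2 protein in the cells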;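 on viability: percent of carrier control wells set as 100% viability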). The following applies: SKBR3 Her2 protein level, 18-24 h, measured here: SKBR3 viability, ATP luminescence, at 10 µM.
Assay [2] addresses Receptor tyrosine-protein kinase erbB-2 (Homo sapiens) (UniProt P04626). Described as above. The settings on record: 18-24 h, at 10 µM, stronger effect = lower value.
Assay [3] in a line: reduced viability of SK-BR-3 breast cancer cells – cell-based, 24 h, human, pilot screen (AID 572;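 active means viability at or below 10% of carrier control in both of two separate runs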;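 further: compound exposure lasted between 18 and 24 h rather than exactly 24 h; 100% = carrier-treated control wells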). The following applies: SK-BR-3 viability, CellTiter-Glo luminescence, at 10 µM, stronger effect = lower value. Background: In ATP-based viability assays light output follows the ATP content of the culture.
Assay [4] can be described thus: HUVEC growth inhibition – cell-based, human, primary screen (AID 575).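 Further: 100% = median of untreated cell wells with 0.1% DMSO on each plate.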 The following applies: HUVEC proliferation, CellTiter-Glo luminescence, 72 h; at 10 µM; stronger effect = lower value.
Assay [5] can be described thus: H69AR cell proliferation blockers – human, duplicate replicates, primary screen (AID 580;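 active means viability at or under a set limit in both replicates, limit being median viability minus 3 SD, cut at about 48% in these data, passing the limit was not always enough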;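 further: 100% = mean luminescence of untreated wells and 0% = no signal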). The following applies: H69AR lung tumor cells viability, ATP luminescence, 72 h; at 10 µM; stronger effect = lower value.
The nature of assay [6]: MRP1 drug-resistance reversers in H69AR cells – cell-based, doxorubicin co-treatment, pilot screen (AID 601;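 active means viability loss from added drug above about 55%, and viability with drug at most 40%, in both replicates, limit read from the data, passing the limit was not always enough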). The following applies: CellTiter-Glo, 72 h, at 10 µM; for differential viability (reversal): stronger effect = higher value.
A short description of assay [7]: yeast transport mutant growth inhibition pilot in 384-well plates, post-Golgi transport modulator project (AID 636; in the data active means inhibition above about 31%). The following applies: absorbance 615 nm, about 18 h, stronger effect = higher value.
Assay [8] can be described thus: growth suppression of yeast trafficking mutant, preliminary HTS, modulators of trafficking downstream of Golgi apparatus project, 1536-format plate, OD 615 nm (AID 637; in the data active means inhibition above about 30%). The settings on record: yeast transport mutant growth, absorbance 615 nm, 18 h; stronger effect = higher value.
Assay [9] in a line: S. cerevisiae growth inhibition in permissive medium (OD615), pilot counter-assay for S. cerevisiae lifespan shortening project, permissive growth control (AID 705;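 active means growth inhibition above 25% in both replicates, a cutoff set 3 SD above the mean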). The following applies: OD615, 24 h, at 10 µM, stronger effect = higher value.
Assay [10] can be described thus: S. cerevisiae growth inhibition in restrictive medium, OD615, pilot screen, restrictive growth control, yeast lifespan reduction project (AID 706;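 active means growth inhibition above a set limit, 3 SD over mean compound inhibition, in both replicates, cut at about 43% in these data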;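 further: modified DeaD lifespan yeast strain shifted to restrictive glucose medium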). The following applies: OD615, 48 h, at 10 µM, stronger effect = higher value.
Assay [11] is described as follows: doxorubicin toxicity protection in MRP-1 cells – H69AR cells, CellTiter-Glo, duplicate, MRP-1 activator project, pilot screen (AID 807;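 active means viability increase at or above a cutoff of the median across tested compounds plus 3 SD, cut at about 8.5% in these data, passing the limit was not always enough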;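 further: compound pretreatment 18-22 h then 72 h combined with doxorubicin; 0% = doxorubicin alone and 100% = vehicle without doxorubicin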). The settings on record: H69AR viability with doxorubicin, CellTiter-Glo luminescence; at 10 µM; stronger effect = higher value.
Assay [12] in a line: viability of HCT116 without oncogenic beta-catenin – human colon tumor cells, pilot screen (AID 823;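 active means cell viability at or below a set limit in both duplicate runs, the limit being the all-compound median minus 4 SD, cut at about 23% in these data, passing the limit was not always enough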;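 further: 0% = wells killed by 20 µM Hyamine and 100% = untreated DMSO cell wells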). The settings on record: HCT116 beta-catenin knockout viability, CellTiter-Glo, 60 h; at 10 µM; stronger effect = lower value.
The nature of assay [13]: viability of PTEN-null HCT116 cells – cell-based, HCT116 clonal line, CellTiter-Glo, pilot screen (AID 824;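 active means viability at or below 27.92% in each of two runs, the all-compound median minus 4 SD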;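 further: 0% = 20 µM Hyamine control and 100% = vehicle cell control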). The following applies: HCT116 PTEN-deleted viability, 60 h, at 10 µM, stronger effect = lower value.
Assay [14] is described as follows: RAM pathway blockade in budding yeast – dse1pr::URA3 reporter, 5-FOA selection, pilot screen (AID 869;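 active means inhibition over a set limit, the all-compound mean plus 3 SD, in both replicate runs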;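 further: 0% = DMSO wells with no growth and 100% = 10 µM 1-NA-PP1 with full growth; RAM network block rescues cells from 5-FOA so hits raise OD615 growth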). The settings on record: S. cerevisiae dse1pr::URA3 5-FOA growth, OD615, 2 d; at 10 µM; stronger effect = higher value; strain carries analog-sensitive mutant Cbk1 kinase.
[15] abbreviates: H69AR cells + 2 uM doxorubicin, measured here: viability with 2 uM doxorubicin, stronger effect = lower value.
The mark [16] stands for this setting: H69AR cells, compound alone cytotoxicity.

Receptor tyrosine-protein kinase erbB-2 (Homo sapiens), sequence (P04626 whole entry, looked up): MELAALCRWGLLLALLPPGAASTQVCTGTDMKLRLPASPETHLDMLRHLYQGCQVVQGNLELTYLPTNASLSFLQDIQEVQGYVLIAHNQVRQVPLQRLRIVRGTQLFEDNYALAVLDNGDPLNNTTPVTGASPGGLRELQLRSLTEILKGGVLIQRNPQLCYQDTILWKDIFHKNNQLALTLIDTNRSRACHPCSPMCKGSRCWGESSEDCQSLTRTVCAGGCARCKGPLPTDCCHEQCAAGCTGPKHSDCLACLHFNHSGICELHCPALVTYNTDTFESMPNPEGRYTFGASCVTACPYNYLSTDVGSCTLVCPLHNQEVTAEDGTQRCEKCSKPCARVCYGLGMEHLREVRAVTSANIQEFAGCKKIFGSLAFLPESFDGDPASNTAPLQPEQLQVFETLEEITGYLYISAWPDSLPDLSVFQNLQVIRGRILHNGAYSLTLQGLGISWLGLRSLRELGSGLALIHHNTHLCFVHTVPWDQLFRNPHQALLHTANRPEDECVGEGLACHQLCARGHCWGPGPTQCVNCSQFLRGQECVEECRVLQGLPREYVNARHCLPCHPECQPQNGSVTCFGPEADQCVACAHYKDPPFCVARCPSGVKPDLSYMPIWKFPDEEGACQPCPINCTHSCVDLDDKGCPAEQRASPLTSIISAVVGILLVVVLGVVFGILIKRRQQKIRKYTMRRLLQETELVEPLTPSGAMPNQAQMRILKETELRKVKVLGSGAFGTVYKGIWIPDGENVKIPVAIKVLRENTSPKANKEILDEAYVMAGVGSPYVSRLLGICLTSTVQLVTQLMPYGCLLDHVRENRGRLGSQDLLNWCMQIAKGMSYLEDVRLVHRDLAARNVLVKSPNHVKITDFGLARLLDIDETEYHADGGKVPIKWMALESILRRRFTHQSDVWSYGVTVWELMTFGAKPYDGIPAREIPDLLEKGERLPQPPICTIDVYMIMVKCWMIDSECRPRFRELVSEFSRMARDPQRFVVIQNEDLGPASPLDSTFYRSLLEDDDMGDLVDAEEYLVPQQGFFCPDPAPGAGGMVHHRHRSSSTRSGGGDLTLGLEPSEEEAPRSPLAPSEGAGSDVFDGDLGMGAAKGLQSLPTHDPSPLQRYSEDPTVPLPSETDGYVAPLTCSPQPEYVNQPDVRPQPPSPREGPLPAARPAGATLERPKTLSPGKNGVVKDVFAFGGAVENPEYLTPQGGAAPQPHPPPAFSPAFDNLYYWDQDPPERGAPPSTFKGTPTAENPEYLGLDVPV

For `CCCCCn1c2nc3ccccc3nc2c2c(=O)n(CC(C)C)cnc21`, the viability was 116% in assay [1]; 116% (inactive) in [3]; 103% (inactive) in assay [4]; 87.3% (inactive) in assay [5]; 91.3% in assay [6] (setting [15]); 87.3% in [6] (setting [16]). In addition, in assay [2], the Her2 level was 103% (inactive). For the same molecule, in assay [6] (H69AR cells + 2 uM doxorubicin), the differential viability (reversal) is -3.98% (inactive). Further, the inhibition in [7] is -0.79% (inactive); in assay [8], 3.55% (inactive).
For `CCOc1ccc2c(O)csc2c1`, the viability in assay [1] is 90.5%; in assay [3], 90.5% (inactive); in [4], 96.2% (inactive); in [5], 95.9% (inactive); in [6] (setting [15]) it was 93.7%; in assay [6] (setting [16]), 95.9%. Also, in assay [2], the Her2 level was 116% (inactive). For the same molecule, the differential viability (reversal) in assay [6] (H69AR cells + 2 uM doxorubicin) is 2.28% (inactive). Besides, the inhibition is 0.13% (inactive) in assay [7] and 2.17% (inactive) in assay [8].
Take `Cc1ccc(-c2nc3cc(N)ccc3o2)cc1`: the viability in assay [1] was 104%; in [3], 104% (inactive); in assay [4], 72.6% (inactive); in [5], 79.9% (inactive); in assay [6] (setting [15]), 81.7%; in assay [6] (setting [16]), 79.9%. Besides, the Her2 level in [2] was 115% (inactive). Further, in assay [6] (H69AR cells + 2 uM doxorubicin), the differential viability (reversal) is -1.81% (inactive). For the same molecule, the results for the inhibition in [7] and in [8] were -2.82% (inactive) and -2.17% (inactive), respectively.
As to `OC(CN1CCN(c2ccccc2)CC1)c1ccc2c(c1)CCN2` (configuration not stated), the viability is 87.5% in [1]; 87.5% (inactive) in assay [3]; 95.3% (inactive) in [4]; 69.5% (inactive) in assay [5]; 95.5% in [6] (setting [15]); 69.5% in assay [6] (setting [16]). For the same molecule, the viability in assay [12] was 83.9% (inactive); in [13], 84.4% (inactive). In assay [2], the Her2 level is 110% (inactive). The differential viability (reversal) in assay [6] (H69AR cells + 2 uM doxorubicin) is -26% (inactive). Also, the inhibition is -2.4% (inactive) in assay [7], 3.33% (inactive) in assay [8] and 0.78% (inactive) in assay [14]. The growth inhibition in assay [9] is -10.4% (inactive); in assay [10], -5.32% (inactive). The viability increase in [11] is -6.11% (inactive).
Turning to `Cc1ccc(-n2ncc3c(N4CCN(c5ccc(F)cc5)CC4)ncnc32)c(C)c1`, the viability is 87.5% in [1]; 87.5% (inactive) in assay [3]; 91.8% (inactive) in assay [4]; 71.4% (inactive) in [5]; 39.6% in [6] (setting [15]); 71.4% in assay [6] (setting [16]). Besides, the Her2 level in assay [2] was 94.5% (inactive). Besides, the differential viability (reversal) in assay [6] (H69AR cells + 2 uM doxorubicin) is 31.8% (inactive). The inhibition in assay [7] was 0.26% (inactive); in assay [8], -3.55% (inactive).
As to `CN(C)/C=C1\N=C(c2ccc(Cl)cc2Cl)OC1=O`, the viability in assay [1] is 102%; in assay [3] it was 102% (inactive); in [4], 92.7% (inactive); in [5], 95.9% (inactive); in assay [6] (setting [15]) it was 76.3%; in assay [6] (setting [16]), 95.9%. Further, in [2], the Her2 level is 108% (inactive). Further, the differential viability (reversal) in [6] (H69AR cells + 2 uM doxorubicin) was 19.6% (inactive). Further, the inhibition in assay [7] was -3.29% (inactive); in [8], -3.97% (inactive).
Take `CCOc1ccc(C(CC(=O)O)NC(=O)c2ccco2)cc1OC` (configuration not stated): the viability in assay [1] was 102%; in assay [3], 102% (inactive); in assay [4], 104% (inactive); in assay [5], 94.2% (inactive); in [6] (setting [15]), 92.3%; in [6] (setting [16]), 94.2%. Moreover, the Her2 level in assay [2] is 102% (inactive). Also, in assay [6] (H69AR cells + 2 uM doxorubicin), the differential viability (reversal) is 1.89% (inactive). Further, the inhibition in assay [7] is -6.76% (inactive); in assay [8], -1.33% (inactive).
Take `CC12CCC(C(=O)O)(c3nc(C#N)c(C#N)nc31)C2(C)C` (configuration not stated): the viability was 106% in [1]; 106% (inactive) in assay [3]; 115% (inactive) in assay [4]; 91.6% (inactive) in [5]; 84.8% in assay [6] (setting [15]); 91.6% in assay [6] (setting [16]). In addition, the Her2 level in assay [2] was 96.5% (inactive). Further, the differential viability (reversal) in [6] (H69AR cells + 2 uM doxorubicin) was 6.8% (inactive). Further, the inhibition in assay [7] is -6.27% (inactive); in assay [8] it was 6.07% (inactive).
Take `Cc1ccc(C)c(N2CCN(Cc3nnnn3C3CCCCC3)CC2)c1`: the viability is 94% in assay [1]; 94% (inactive) in assay [3]; 78.1% (inactive) in assay [4]; 71% (inactive) in assay [5]; 80% in assay [6] (setting [15]); 71% in assay [6] (setting [16]). The Her2 level in assay [2] was 91% (inactive). For the same molecule, in [6] (H69AR cells + 2 uM doxorubicin), the differential viability (reversal) was -9.05% (inactive). Also, the inhibition in [7] was -3.25% (inactive); in assay [8], 3.49% (inactive).
Turning to `Cc1nc(SC2C=CS(=O)(=O)C2)n[nH]1` (configuration not stated), the viability in assay [1] is 104%; in assay [3] it was 104% (inactive); in [4], 99.7% (inactive); in [5] it was 86.3% (inactive); in [6] (setting [15]), 100%; in assay [6] (setting [16]), 86.3%. In assay [2], the Her2 level is 88% (inactive). The differential viability (reversal) in assay [6] (H69AR cells + 2 uM doxorubicin) is -13.9% (inactive). Further, the inhibition is -7.07% (inactive) in [7] and 3.11% (inactive) in assay [8].
In the case of `CCOCCCNC(=O)c1cc2sc(Cl)cc2n1CC`, the viability in assay [1] was 89%; in [3], 89% (inactive); in assay [4], 60% (inactive); in assay [5] it was 28.5% (active); in assay [6] (setting [15]) it was 72.5%; in assay [6] (setting [16]), 28.5%. For the same molecule, the Her2 level in [2] is 88% (inactive). For the same molecule, in assay [6] (H69AR cells + 2 uM doxorubicin), the differential viability (reversal) is -44% (inactive). For the same molecule, the inhibition in [7] is -8.36% (inactive); in assay [8], -0.95% (inactive).
Take `CSc1nc2ccc(Nc3nc(N4CCOCC4)nc(N4CCOCC4)n3)cc2s1`: the viability is 62.5% in assay [1]; 62.5% (inactive) in assay [3]; 18.5% (active) in assay [4]; 56.8% (inactive) in assay [5]; 60.5% in assay [6] (setting [15]); 56.8% in assay [6] (setting [16]). The viability was 68% (inactive) in assay [12] and 66.5% (inactive) in assay [13]. For the same molecule, the Her2 level in assay [2] was 106% (inactive). Besides, the differential viability (reversal) in [6] (H69AR cells + 2 uM doxorubicin) was -3.63% (inactive). Also, the inhibition is 3.08% (inactive) in assay [7], -0.5% (inactive) in assay [8] and 1.97% (inactive) in assay [14]. For the same molecule, the growth inhibition in assay [9] was -4.93% (inactive); in [10] it was -5.7% (inactive). Moreover, the viability increase in assay [11] was -5.72% (inactive).
Take `CCCCOC(=O)Cn1c(=N)n(CCN2CCOCC2)c2ccccc21`: the viability in [1] is 77%; in assay [3], 77% (inactive); in assay [4] it was 85.4% (inactive); in assay [5] it was 95.5% (inactive); in assay [6] (setting [15]) it was 79.2%; in assay [6] (setting [16]), 95.5%. The Her2 level in [2] is 102% (inactive). The differential viability (reversal) in [6] (H69AR cells + 2 uM doxorubicin) was 16.3% (inactive). Further, the inhibition in assay [7] is -7.47% (inactive); in [8] it was 0.16% (inactive).
